Screening data as filed in PubChem BioAssay.
Arbovirus anti: antivirals against arbovirus infection; 200,000 tested, 0.37% active; inhibition, % at 10 µM; AID 1251; arbovirus infection cell-based antiviral screen; in the data active = inhibition above about 30%
Mcl1 Bid PPI: Mcl-1/Bid interaction inhibition. 220,000 tested, 0.97% active. inhibition, % at 21.7 µM. TR-FRET Mcl-1/Bid-Dy647 peptide binding, 1536-well. AID 1021;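 active = compounds that cut the binding signal by more than half at the single screening dose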;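 note: His-tagged Mcl-1 with europium anti-His antibody binding Bid BH3 peptide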
Target sequence (Q07820 whole entry, looked up): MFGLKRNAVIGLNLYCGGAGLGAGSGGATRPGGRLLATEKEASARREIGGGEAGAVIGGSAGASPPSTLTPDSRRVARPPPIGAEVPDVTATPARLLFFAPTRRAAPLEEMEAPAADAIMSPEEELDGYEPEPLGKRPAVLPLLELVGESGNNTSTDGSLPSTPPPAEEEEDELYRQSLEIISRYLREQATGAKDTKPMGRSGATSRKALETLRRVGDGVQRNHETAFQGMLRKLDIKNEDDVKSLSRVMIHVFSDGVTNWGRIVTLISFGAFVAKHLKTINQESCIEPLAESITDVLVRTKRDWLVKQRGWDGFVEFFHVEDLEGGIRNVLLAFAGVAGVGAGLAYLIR
14-3-3 Bad PPI: disrupts binding of bovine 14-3-3 zeta to phospho-Bad peptide; P63103; TR-FRET 14-3-3zeta/Dy647-pBad peptide displacement, 1 h; inhibition, % at 21.7 µM; 220,000 tested, 0.71% active; AID 781;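 active = inhibition above about 70%, limit read from the data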
Mcl1-Noxa inh: Mcl-1/Noxa interaction inhibition | inhibition, % at 21.7 µM | 220,000 tested, 1.5% active | AID 1022 | TR-FRET Mcl-1/Noxa peptide binding, 2 h | Q07820;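 active = compounds that cut the protein-peptide binding signal by more than 50% relative to plate controls in a single-dose test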;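 note: His-tagged Mcl-1 with rhodamine Noxa BH3 peptide and terbium anti-His antibody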
Bim-Mcl-1: human Bim-Mcl-1 interaction inhibition | Bead-based flow cytometry, Bim peptide-Mcl-1 binding | Q07820 | AID 1009 | 190,000 tested, 0.1% active | inhibition, % at 10 µM; in the data active = inhibition above about 40%
Each line names hits and unclear results; the compound was inactive in the other large screens; [ ] = another dose, or the depositor's remark. The list is not random: actives were taken first. Their share in the collection is about 3%.

CCCC(C)C1(CC)C(=O)NC(=Nc2ccc(OC)cc2)NC1=O (stereo unspecified)	none
CC(=O)Nc1nc(CCl)cs1	none
O=C(O)CCn1cc(C=C2C(=O)NC(=S)NC2=O)c(-c2cccc(Cl)c2)n1	Mcl1-Noxa inh 97
FC(F)(F)c1ccccc1CN1CCN(Cc2ccccc2)CC1	14-3-3 Bad PPI 74
CCCCCc1nc2c(c(=O)c3ccccc3n2C)c(=O)n1C1CCCCCC1	Mcl1 Bid PPI 54
CN[C@H]1C[C@H]2O[C@@](C)([C@H]1OC)n1c3ccccc3c3c4c(c5c6ccccc6n2c5c31)C(=O)NC4	Mcl1-Noxa inh 62
O=[N+]([O-])c1cc2c(cc1CNCCc1ccc3c(c1)OCO3)OCO2	Mcl1 Bid PPI 56
CCC(C)(C)n1nnnc1CN1CCC(n2c(C)nc3cc(C(F)(F)F)ccc32)CC1	none (no result: Bim-Mcl-1)
O=C(OCC(=O)c1ccc([N+](=O)[O-])cc1)/C(=C/c1ccc(Cl)cc1)NC(=O)c1ccccc1	none
CCOC(=O)C(O)(c1ccc(NC(=O)NC)cc1)C(F)(F)F (stereo unspecified)	none (no result: Arbovirus anti, Bim-Mcl-1)
Fc1ccccc1N1CCN(Cc2c(F)cccc2F)CC1	none
COc1ccc(/C=N/N=C(/N)N[N+](=O)[O-])c(OC)c1	none
CN1C(=O)NC(=O)/C(=C/c2ccc([N+](=O)[O-])o2)C1=O	none (no result: Arbovirus anti, Bim-Mcl-1)
O=[N+]([O-])c1cccc(CN2CCN(Cc3ccc(Br)cc3)CC2)c1	none
CN(CCc1nnc(N)s1)[N+](=O)[O-]	none
C=CCNC(=O)c1c(N)n(Cc2ccco2)c2nc3ccccc3nc12	Mcl1-Noxa inh 57
CCCS(=O)(=O)N1CCCC(C(=O)N2CCC3(CC2)OCCO3)C1 (stereo unspecified)	none
N/C(=N\N=C/c1ccc(-c2ccc(O)c(C(=O)O)c2)o1)N[N+](=O)[O-]	14-3-3 Bad PPI 95[fluorescence artefact?], Mcl1-Noxa inh 87
COc1ccccc1N1CCN(Cc2ccc(F)cc2)CC1	none
CCN1CCN(Cc2nnnn2C(C)(C)C)CC1	14-3-3 Bad PPI 75
CN1C(=O)CN=C(c2ccc(Cl)cc2)c2cc(Cl)ccc21	Mcl1 Bid PPI 97
O=Cc1c(C(=O)O)n(Cc2ccc(Cl)cc2)c2ccccc12	Mcl1-Noxa inh 65
CP(=O)(O)CN1CCCCC1	none
Brc1ccccc1	Mcl1 Bid PPI 83 (no result: Arbovirus anti, Bim-Mcl-1)
O=C1NC(=O)C(=Cc2ccc(-c3cc(Cl)ccc3[N+](=O)[O-])o2)C(=O)N1	14-3-3 Bad PPI 79, Mcl1-Noxa inh 87
Cn1cc(C(=O)N2CCCCC2)c2ccccc21	none
CC12CN3CC(C)(CN(C1)C3c1cccs1)C2O (stereo unspecified)	none
CSc1ncc(/C=C2/C(=O)NC(=O)N(c3ccc(C)cc3)C2=O)cn1	none
Cc1ccc(N2C(=O)NC(=O)/C(=C/c3ccoc3)C2=O)cc1	14-3-3 Bad PPI 75, Mcl1-Noxa inh 77 (no result: Arbovirus anti, Bim-Mcl-1)
Nc1c(C(=O)NCCN2CCOCC2)c2nc3ccccc3nc2n1Cc1ccco1	Mcl1-Noxa inh 76
Cc1ccnc(-n2c(C)nc3ccccc3c2=O)c1	none
O=c1oc2ccccc2c(O)c1[C@H]1c2ccc(O)cc2Oc2c1c(=O)oc1ccccc21	Mcl1-Noxa inh 61 (no result: Arbovirus anti, Bim-Mcl-1)
O=C1NC(=O)N(c2ccccc2)C(=O)/C1=C\c1ccc([N+](=O)[O-])s1	Mcl1-Noxa inh 69 (no result: Arbovirus anti, Bim-Mcl-1)
CCN1CCN(C(c2cccs2)C(C)NC(=O)Oc2ccccc2)CC1 (stereo unspecified)	none
COC(=O)C1=Nc2ccccc2/C1=C\c1c(O)n(-c2cc(OC)ccc2OC)c(=O)[nH]c1=O	Mcl1-Noxa inh 65
CCN(CC)C(=O)c1ccc2c(c1)C1C(Cl)C(Sc3ccccc3[N+](=O)[O-])CC1C(C(=O)O)N2 (stereo unspecified)	Mcl1-Noxa inh 63 (no result: Arbovirus anti, Bim-Mcl-1)
Cc1cc2c(C(C)C)c(O)c(O)c(C=O)c2c(O)c1-c1c(C)cc2c(C(C)C)c(O)c(O)c(C=O)c2c1O	Mcl1 Bid PPI 100, 14-3-3 Bad PPI 82[fluorescence artefact?], Mcl1-Noxa inh 118
Cc1ccc2c(c1Cl)NC(C(=O)O)C1CC(Sc3ccccc3[N+](=O)[O-])C(Cl)C21 (stereo unspecified)	Mcl1-Noxa inh 97 (no result: Arbovirus anti, Bim-Mcl-1)
CCC1C(c2ccccc2)NC(c2ccccc2)CC1(O)c1ccc(F)cc1 (stereo unspecified)	none (no result: Arbovirus anti, Bim-Mcl-1)
COc1ccc(CCn2c(O)c(/C=N/N3CCOCC3)c(=O)[nH]c2=O)cc1OC	none (no result: Arbovirus anti, Bim-Mcl-1)
